Compound activity from PubChem BioAssay.
TLR9-MyD88 block = inhibitors of human TLR9-MyD88 binding; Q9NR96+Q99836; CHO BLA complementation TLR9-MyD88, CCF4 FRET ratio; inhibition, % at 4.98 µM; actives 0.21% (n = 340,000);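 active means inhibition above the mean over all tested compounds plus 3 SD, cut at about 21% in these data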;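 further: 0% = DMSO only wells and 100% = clavulanate BLA inhibitor control wells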
NPR1 activator = GC-A (human) enzyme activation; P16066; AID 1671463; actives 0.14% (n = 370,000); HEK293 GC-A cells, cGMP TR-FRET, EC30 ANP; 0% at EC30 ANP, 100% saturating ANP; activation, % at 10 µM; in the data active means activation above about 40%
TLR4 MyD88 comp = blocks binding of human TLR4 to MyD88. inhibition, % at 8.4 µM. HeLa CL3-4 TLR4/MyD88 BLA complementation, FRET ratio. O00206+Q99836. actives 0.18% (n = 200,000); in the data active means inhibition above about 25%;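 further: 0% = vehicle and 100% = reference inhibitor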
Target sequence (O00206 whole entry, looked up): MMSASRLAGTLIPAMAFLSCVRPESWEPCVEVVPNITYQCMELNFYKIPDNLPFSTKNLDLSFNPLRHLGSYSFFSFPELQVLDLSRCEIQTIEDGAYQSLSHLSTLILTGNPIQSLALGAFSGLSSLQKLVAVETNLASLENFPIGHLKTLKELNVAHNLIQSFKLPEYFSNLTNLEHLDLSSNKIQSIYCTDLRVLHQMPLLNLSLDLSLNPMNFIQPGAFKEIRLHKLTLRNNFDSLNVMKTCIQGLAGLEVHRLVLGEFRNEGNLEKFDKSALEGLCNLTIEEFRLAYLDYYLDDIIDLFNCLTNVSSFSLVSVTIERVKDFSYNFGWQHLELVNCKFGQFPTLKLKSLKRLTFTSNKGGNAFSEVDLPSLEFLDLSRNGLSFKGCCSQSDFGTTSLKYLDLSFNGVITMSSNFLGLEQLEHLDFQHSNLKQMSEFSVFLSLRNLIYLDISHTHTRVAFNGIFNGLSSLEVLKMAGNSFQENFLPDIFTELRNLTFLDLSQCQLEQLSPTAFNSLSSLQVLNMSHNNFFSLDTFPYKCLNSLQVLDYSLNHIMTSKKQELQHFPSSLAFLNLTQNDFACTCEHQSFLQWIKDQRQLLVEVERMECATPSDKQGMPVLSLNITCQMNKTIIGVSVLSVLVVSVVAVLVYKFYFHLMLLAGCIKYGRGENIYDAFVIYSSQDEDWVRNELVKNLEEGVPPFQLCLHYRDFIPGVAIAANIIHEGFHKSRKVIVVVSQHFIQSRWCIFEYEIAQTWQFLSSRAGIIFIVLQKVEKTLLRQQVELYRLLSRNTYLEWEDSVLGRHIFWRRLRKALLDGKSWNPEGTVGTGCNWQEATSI
Target sequence (Q99836 whole entry, looked up): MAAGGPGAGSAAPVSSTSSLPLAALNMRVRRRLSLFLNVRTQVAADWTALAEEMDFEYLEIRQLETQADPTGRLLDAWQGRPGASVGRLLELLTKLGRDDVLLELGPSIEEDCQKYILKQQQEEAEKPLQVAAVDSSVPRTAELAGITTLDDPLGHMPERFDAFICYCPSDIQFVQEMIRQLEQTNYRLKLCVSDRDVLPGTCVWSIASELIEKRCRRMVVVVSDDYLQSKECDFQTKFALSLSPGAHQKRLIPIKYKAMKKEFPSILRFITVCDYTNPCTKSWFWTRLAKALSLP
Neddylation inh = inhibitors of human cullin neddylation | actives 0.58% (n = 360,000) | TR-FRET cullin neddylation, biochemical | inhibition, % at 25 µM; in the data active means inhibition above about 36%
NPR2 activator = GC-B (human) receptor activation; activation, % at 10 µM; actives 0.11% (n = 370,000); AID 1920062; HEK293-GC-B cells, CNP EC30, cGMP TR-FRET; 0% at EC30 CNP, 100% saturating CNP; P20594;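 active means activation at 10 µM reaching about 35% in either raw or pattern-adjusted values, limit read from the data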
NOD2-RIPK2 inh = inhibitors of human NOD2-RIPK2 interaction | inhibition, % at 4.98 µM | AID 624267 | CHO BLA complementation NOD2-RIPK2, CCF4 ratio | actives 0.38% (n = 360,000); in the data active means inhibition above about 21%;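 further: 0% = vehicle only and 100% = reference blocker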
Neddyl conf = cullin neddylation inhibition, confirmation; TR-FRET cullin neddylation biochemical assay; calls only at 25 µM; AID 652217; shares compounds with Neddylation inh; actives 13% (n = 1,800); in the data active means inhibition above about 40%;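 further: neddylation substrate is the cullin 1 ring ligase complex with SKP2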
Starred values were filed as active, the others as inactive; i = inactive; nt = no result shown; + = active, no number. Shown are actives, neighbours in structure and some others; about 1.2% of the full set was active somewhere.

SMILES	TLR9-MyD88 block	NPR1 activator	TLR4 MyD88 comp	Neddylation inh	NPR2 activator	NOD2-RIPK2 inh	Neddyl conf
Cc1cc(C[n+]2ccsc2N)c2ncccc2c1	-4.6	-0.6	nt	-8.6	5.6	-20.8	nt
Cn1c(=O)c2nc(-c3ccccc3)c(-c3ccccc3)nc2n(C)c1=O	-5.6	-24.7	nt	51.7*	-21.1	-4.5	i
COc1cccc(/C=C/C(=O)OCC(=O)c2cc(C)n(CC3CCCO3)c2C)c1OC (configuration not stated)	-6.1	3.5	-10.1	42.9*	3.5	-5.0	i
N#Cc1ccc2c(c1)nnn2-c1ccccc1	nt	-2.0	nt	4.6	-6.2	-14.8	nt
Cc1ccc(NS(=O)(=O)c2cc(NC(=O)c3ccc4c(c3)NC(=O)CS4)ccc2Cl)c(C)c1	7.4	1.4	13.6	48.0*	1.8	-3.8	i
COc1ccc2cc3cc(C(=O)N4CCCC(C)C4)oc3nc2c1 (configuration not stated)	-5.2	7.0	nt	45.0*	-2.3	1.3	i
CCOC(=O)COc1ccccc1/C=N\NC(=O)c1cc2c(ccc3ccccc32)o1	-1.0	28.9	nt	55.3*	7.1	-2.1	nt
COc1ccc(-c2cc(C(=O)NNC(=O)c3csc(N4CCOCC4)n3)c3ccccc3n2)cc1	5.0	5.4	nt	42.4*	3.1	-9.3	i
O=S1(=O)N[C@H](Cc2ccccc2)COc2cccc(F)c21	nt	-0.4	nt	nt	5.5	nt	nt
COc1ccc2oc(C(=O)Nc3nccs3)c(C)c2c1	7.4	-3.2	nt	-78.1	-8.8	4.3	nt
CSc1ncc(Cl)c(C(=O)Nc2ccc(C)c(C)c2)n1	-0.9	0.0	nt	-9.4	0.2	6.5	nt
COc1cccc(/C=C/C(=O)OCC(=O)N2CCN(S(=O)(=O)c3ccc(Cl)cc3)CC2)c1	-13.9	1.8	nt	41.1*	-7.2	-9.4	i
O=C(NCC(c1ccccc1)c1ccccc1)[C@H](Cc1c[nH]c2ccccc12)NC1(C(=O)NC2CCCCC2)CCCCCC1	nt	-7.5	nt	nt	-5.7	nt	nt
O=C1OCC2=C1C(c1ccc(F)cc1)c1cc3c(cc1N2)OCO3 (configuration not stated)	-4.5	-2.1	2.2	41.9*	-6.7	10.9	nt
CS(=O)(=O)Nc1ccc(C2=NN(C(=O)c3ccco3)C(c3ccccc3)C2)cc1 (configuration not stated)	-7.4	-23.4	8.7	41.0*	-16.1	-11.5	i
O=C(Nc1cc(S(=O)(=O)N2CCOCC2)ccc1Cl)c1cc([N+](=O)[O-])ccc1Cl	9.9	nt	nt	-38.2	nt	11.0	nt
CC(C)(C)NC(=O)C(c1ccnc2ccccc12)n1c(=O)c(-c2ccccc2)nc2ccccc21 (configuration not stated)	nt	-16.5	nt	45.2*	-14.3	-6.9	i
COc1cccc2c(=O)cc(C)n(CC(=O)Nc3cccc(C)c3)c12	6.4	-2.5	-2.5	43.8*	3.2	-6.1	i
O=C(c1coc(=O)c(Br)c1)N1CCC(C(O)(c2ccccc2)c2ccccc2)CC1	6.2	-11.4	nt	44.8*	-7.5	-3.3	nt
O=C(Nc1ccccc1)c1cccc(S(=O)(=O)NC2CCCC2)c1	-12.9	3.2	nt	-0.1	1.8	-8.9	nt
CCOc1ccc(Nc2nc3ccccc3n2C)cc1	1.2	-2.3	nt	1.2	-0.7	2.1	nt
Cc1cc(C)c(C)c(S(=O)(=O)Nc2ccccc2C(=O)O)c1C	4.6	4.5	-5.8	46.6*	-0.9	-2.1	nt
O=C1CC2(CCCCC2)Oc2ccc(Cl)cc21	0.2	3.1	nt	28.0*	2.6	-3.2	i
Cc1ccccc1C(=O)NNC(=O)CCCCC(=O)NNC(=O)c1ccccc1C	5.6	-2.4	nt	5.9	1.5	-4.5	nt
Cc1cc(=O)c2c(ccc3c(=O)cc(C)[nH]c32)[nH]1	nt	8.9	nt	nt	7.3	nt	nt
SMILES	TLR9-MyD88 block	NPR1 activator	TLR4 MyD88 comp	Neddylation inh	NPR2 activator	NOD2-RIPK2 inh	Neddyl conf
c1cc2c3c(cccc3c1)-c1cnccc1-2	-3.2	-3.0	nt	55.7*	-1.4	-7.6	+
COc1ccc(-c2[nH]c(-c3cccc(OC)c3)nc2SCC(=O)NCc2ccco2)cc1	7.9	-9.7	-8.4	42.1*	-8.7	-15.0	i
O=C(O)c1cc2cc(OCc3ccccc3)ccc2[nH]1	-3.9	4.5	-10.1	51.5*	1.2	-6.5	i
Cc1ccc(Nc2ccc(C(=O)NCCc3ccccc3)cn2)cc1	8.6	1.8	-12.6	40.9*	-4.4	-1.7	i
O=C(N1CCOCC1)N1CC[C@H]2[C@H](CCCN2Cc2cc(F)cc(F)c2)C1	nt	0.4	nt	nt	-0.6	nt	nt
CCN(CC)CCNC(=O)c1nn(-c2ccc(C)cc2)c(=O)c2c1c1ccccc1n2C	-0.2	0.8	5.4	42.5*	-4.8	-13.9	i
O=C(c1coc(=O)c(Br)c1)N1CCCc2ccccc21	-10.4	1.6	-9.2	38.3*	-1.6	-5.5	nt
CCOC(=O)[C@@]12CCCC3=C1N(CCC3)C(=O)[C@H]2CC(=O)NCCCCc1ccccc1	nt	-0.8	nt	nt	-4.0	nt	nt
CCCCN(C(=O)CN1C(=O)C2CCCCC2C1=O)c1c(N)n(CCCC)c(=O)[nH]c1=O (configuration not stated)	2.4	2.9	nt	9.7	1.0	-9.4	nt
CC(C)(C)NC(=O)C(C1CC1)n1c(=O)c(-c2ccco2)nc2ccccc21 (configuration not stated)	nt	-5.0	nt	nt	-7.8	-10.6	nt
COC(=O)[C@]12C[C@H](CC(=O)NCc3cccc4ccccc34)C(=O)N(CCc3ccc(OC)c(OC)c3)C1=C[C@H](COCc1ccccc1)O[C@@H]2C	nt	3.1	nt	nt	0.1	nt	nt
CCOCCCn1c(C)nc2c(c1=O)c1nc3ccccc3nc1n2-c1ccc(C)cc1	-14.8	0.7	-7.0	49.1*	-4.5	-4.6	i
CC(C)Cn1cc(C(=O)NCc2cccs2)c2c3ccccc3n(C)c2c1=O	2.9	-14.9	-22.1	40.5*	-13.8	2.4	i
Cc1ccc(C(O)c2ncc(-c3cccc4ccccc34)[nH]2)cc1F (configuration not stated)	nt	-3.0	nt	42.1*	-6.9	17.5	i
COc1ccc(/C=C/C(=O)OCC(=O)NC2CCCCCCC2)cc1	-20.9	0.4	nt	1.8	0.9	-5.6	nt
CC1(C)Cc2c(C#N)c(NCCO)nc(-c3ccco3)c2CO1	nt	-2.0	nt	39.2*	6.3	-0.7	nt
Cc1ccc(C)c(-c2nn(-c3cc(N4CCN(CCO)CC4)ccc3[N+](=O)[O-])c(=O)c3ccccc23)c1	2.9	0.7	-14.3	-40.6	-3.7	21.5*	nt
Cc1ccc(C)c(NC(=O)C2CCCN2S(=O)(=O)c2cccnc2)c1 (configuration not stated)	nt	-1.9	nt	nt	6.0	nt	nt
Cc1ccc(CNC(=O)O[C@H]2CC[C@@]34CCCN3C(=O)CCC[C@H]4C2)cc1	nt	-1.9	nt	nt	2.4	nt	nt
CCCc1ccc2oc(C(=O)N3CCN(c4cnccn4)CC3)c(C)c2c1	-2.5	-3.5	nt	40.5*	-5.7	2.7	i
O=C1C=CC(=O)N1Cc1ccncc1	0.7	0.7	nt	12.0	-0.4	-2.0	nt
COc1ccc(C(=O)Cn2c(=O)c(CCC(=O)O)nn3c4ccccc4nc23)cc1OC	1.4	-5.4	-11.5	39.1*	2.2	-2.7	+
